32 molecules from PubChem BioAssay (NCATS) can be followed below.

Results filed as inconclusive are left out. Activity calls are given as the source filed them. Calls come from the whole dose curve; as a rule, active = well fitted curve in the direction sought with a large enough effect in the signal ratio; inconclusive = small, poorly fitted or top-dose-only effect, or effect the other way, or a change in a side signal; inactive = no such curve, though single readings can be large or run the other way; the % refers to the signal ratio.

The nature of this assay: Validation of Assay for Modulators of Lamin A Splicing (AID 1459).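 Note: cells exposed to compound for two days before reading; 0% is about no effect; ratio rise marks activators and ratio drop marks inhibitors.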 As to conditions: Lamin A splicing dual RFP/GFP fluorescence reporter; series mostly up to 9.22 µM; ratio change, both ways: at the top concentration. Summed up: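 S3 HeLa cells stably expressing a lamin A-EGFP splicing minigene and DsRed2 were seeded at 600 cells/well in Opti-MEM with 2% FBS, pin-dosed, and incubated 48 hrs at 37 °C, 5% CO2. Laser-scanning cytometry (488 nm) gave GFP/RFP total intensity ratio.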
Take `NCC(CP(=O)(O)O)c1ccc(Cl)cc1` (configuration not stated): the “ratio change, both ways” value was -17.9% (inactive).

For `CO[C@H]1CC=C2CCN3CCC4=C(CC(=O)OC4)[C@]23C1`, the “ratio change, both ways” value was -2.28% (inactive).

As for `NC(Cc1cc(O)c(O)cc1O)C(=O)O` (configuration not stated), the “ratio change, both ways” value was -13.4% (inactive).

Consider `CCCN1CC[C@@H]2c3cc(O)ccc3CC[C@@H]21`, for which the “ratio change, both ways” value is -9.5% (inactive). As for `CC(C)(C)c1o[nH]c(=O)c1CC(N)C(=O)O` (configuration not stated), the “ratio change, both ways” value is -12.9% (inactive). For `CCCN1CCCC2Cc3[nH]ncc3CC21` (configuration not stated), the “ratio change, both ways” value was -8.51% (inactive). Consider `COc1ccc(CNC(=O)/C=C/c2ccc3[nH]cc(CCN(C)C)c3c2)cc1`, for which the “ratio change, both ways” value was -5.56% (inactive). Regarding `NC(C(=O)O)c1cc(=O)[nH]o1` (configuration not stated), the “ratio change, both ways” value is -4.25% (inactive). For `O=C1CC[C@@]2(O)C3Cc4ccc(O)c5c4C2(CCN3CC2CC2)[C@H]1O5` (some centres not stated), the “ratio change, both ways” value was 7.07% (inactive). On to `C=CCN1CC[C@]23c4c5ccc(O)c4O[C@H]2/C(=N/NC(=O)c2ccccc2)CC[C@@]3(O)[C@H]1C5`, for which the “ratio change, both ways” value is -7.48% (inactive). As to `CCOC(=O)c1ncn2c1[C@@H]1CCCN1C(=O)c1cc(OC)ccc1-2`, the “ratio change, both ways” value was 4.27% (inactive). In the case of `Cc1o[nH]c(=O)c1CC(N)C(=O)O` (configuration not stated), the “ratio change, both ways” value was 8.42% (inactive). Next, `Oc1ccc2c3c1O[C@H]1c4[nH]c5ccccc5c4C[C@@]4(O)C(C2)N(CC2CC2)CCC314` (some centres not stated): -16% (inactive).

Turning to `N[C@@H](CCl)C(=O)O`, the “ratio change, both ways” value is -4.86% (inactive).

Regarding `C[C@H](Cc1ccc2c(c1)OC(C(=O)O)(C(=O)O)O2)NC[C@H](O)c1cccc(Cl)c1`, the “ratio change, both ways” value is -7.4% (inactive). As to `NCC(O)c1cc(O)c(O)cc1F` (configuration not stated), the “ratio change, both ways” value was 3.21% (inactive). With `CCN(CC)c1ncnc2c1ncn2[C@@H]1O[C@H](COP(=O)(O)OP(=O)(O)C(Br)(Br)P(=O)(O)O)[C@@H](O)[C@H]1O`, the “ratio change, both ways” value was -6.1% (inactive). For the molecule `Clc1ccc(N2CC3CCC(C2)N3)nn1`, the “ratio change, both ways” value is -4.61% (inactive). In the case of `CC(N)[C@H](O)c1ccc(O)c(O)c1` (some centres not stated), the “ratio change, both ways” value is 7.53% (inactive). For `Ic1ccccc1CNC1C2CCN(CC2)C1C(c1ccccc1)c1ccccc1` (configuration not stated), the “ratio change, both ways” value was -9.67% (inactive). As to `CN(C(=O)Cc1ccc(Cl)c(Cl)c1)C(CN1CCCC1)c1cccc(OCC(=O)O)c1` (configuration not stated), the “ratio change, both ways” value was -12.2% (inactive).

`CC(N)Cc1c[nH]c2ccc(OCc3cccs3)cc12` (configuration not stated): the “ratio change, both ways” value was -7.29% (inactive). `C[N+]1(C)CCOC(O)(c2ccc(-c3ccc(C4(O)C[N+](C)(C)CCO4)cc3)cc2)C1` (configuration not stated): the “ratio change, both ways” value is -5.77% (inactive). In the case of `CC(C)CC(NP(=O)(O)O[C@@H]1O[C@@H](C)[C@H](O)[C@@H](O)[C@H]1O)C(=O)NC(Cc1c[nH]c2ccccc12)C(=O)O` (some centres not stated), the “ratio change, both ways” value was 10.6% (inactive). Next, `C[Se]C[C@H](N)C(=O)O`: -8.38% (inactive); `CC1OC1P(=O)(O)O` (configuration not stated): -1.96% (inactive). Consider `CN1C2CCC1CC(OC(c1ccccc1)c1ccccc1N)C2` (configuration not stated), for which the “ratio change, both ways” value is -13.2% (inactive). `OC1CCCCC1N1CCC(c2ccccc2)CC1` (configuration not stated): the “ratio change, both ways” value is -4.24% (inactive). For `C=CCN1C[C@@H](C)N([C@H](c2ccc(C(=O)N(CC)CC)cc2)c2cccc(OC)c2)C[C@@H]1C` the value was 4.16% (inactive); for `COc1ccc2c(c1)[C@@]13CCCC[C@H]1[C@@H](C2)NCC3`, -17.6% (inactive); for `CCCN(CCC)C1CCc2cccc(O)c2C1` (configuration not stated), 9.24% (inactive).

With `COC(=O)N1CCN(C(=O)Cc2ccc(Cl)c(Cl)c2)C(CN2CCCC2)C1` (configuration not stated), the “ratio change, both ways” value is -7.7% (inactive).
